Hits are enriched below; roughly 21% of the tested compounds scored in any of these assays.
Pf growth 48h = Primary qHTS for delayed death inhibitors of the malarial parasite plastid, 48 hour incubation. 310,000 compounds, 5.9% hits. P. falciparum luciferase growth in erythrocytes, 48 h. Potency, µM (top dose mostly 28.7 µM), without a hit: top-dose activity change, negative = inhibition, most hits filed as inhibitors. AID 504832, 2011; note: potency is the fitted concentration of half-maximal effect; % is set by controls: 0 for no effect and ±100 for the full control effect
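Luciferase-expressing parasites in RBCs, 2% Hct / 0.1% parasitemia final; RPMI 1640 + 0.5% Albumax; 37 C, 5% CO2, one generation; luminescence read-out, lower signal = inhibition.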
Sm TGR block = qHTS Assay for the Inhibitors of Schistosoma Mansoni Peroxiredoxins. Potency, µM (doses to about 114 µM), for the others: at the highest dose activity change, negative = inhibition, hits mostly inhibitors. purified TGR, DTNB reduction, TNB absorbance 405 nm. AID 485364, 2010. 360,000 compounds, 3% hits; note: potency is the fitted concentration of half-maximal effect; % is set by controls: 0 for no effect and ±100 for the full control effect; nearly all actives have a fitted effect of over 60% in size
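Kinetic colorimetric format: TGR-catalysed, NADPH-driven DTNB reduction monitored via TNB absorbance. Enzyme dispensed at 20 nM; compound exposure 15 min at room temperature before reaction start.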
Pf growth 96h = Primary qHTS for delayed death inhibitors of the malarial parasite plastid, 96 hour incubation | P. falciparum luciferase reporter growth, 96 h | AID 504834, 2011 | Potency, µM (titrated, usually from 28.7 µM), for inactives: at the highest dose activity change, negative = inhibition, hits mostly inhibitors | 320,000 compounds, 6.9% hits; note: potency is the fitted concentration of half-maximal effect; % is set by controls: 0 for no effect and ±100 for the full control effect
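Readout is luminescence from an integrated firefly luciferase in P. falciparum. Red cells, 2% hematocrit and 0.05% parasitemia final, were cultured with compound through two parasite generations (96 hours) at 37 C, 5% CO2.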
NS1 inh = qHTS Assay for Inhibitors of Influenza NS1 Protein Function; 270,000 compounds, 0.4% hits; Potency, µM (top dose mostly 46.1 µM), inactives show at the top dose activity, positive = more growth; calls by dose curve; note: potency is the fitted concentration of half-maximal effect; actives are rising curves; nearly all actives have a fitted effect of over 50% in size
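Read-out: OD600 growth recovery of NS1-expressing budding yeast. Cells grown overnight at 30C in -URA glucose medium, washed, resuspended and diluted 1:100 in 2% galactose assay medium, pH 6.0. Same strain lacking NS1 served as positive control.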
Shiga toxin inh = A qHTS for Small Molecule Inhibitors of Shiga Toxin; Vero cells, Shiga toxin protein synthesis inhibition reporter; inhibition, % at 38.7 µM; 290,000 compounds, 9.2% hits; AID 2315, 2010; in the data active = inhibition mostly above about 28%, no sharp cut-off; inactive = mostly below about 43%; note: 0% is about no effect
Cycloheximide cs = Cycloheximide Counterscreen for Small Molecule Inhibitors of Shiga Toxin; max response, %; cell reporter, cycloheximide protein synthesis inhibition counterscreen; AID 2314, 2010; 300,000 compounds, 12% hits; in the data active = max response mostly above about 13%, no sharp cut-off; inactive = mostly below about 14%; note: read at 38.3 µM for the half of the compounds with a filed dose; 0% is about no effect
Starred values were filed as active, the others as inactive; ? = inconclusive; · = not tested or not shown; ! = not confirmed by another sample; [ ] = another dose, or the depositor's remark. Unless noted, calls come from the whole dose curve; as a rule, active = well fitted curve in the direction sought with a large enough effect; inconclusive = small, poorly fitted or top-dose-only effect, or another doubt; inactive = no such curve, though single readings can be large; an effect the other way counts as inactive or inconclusive.

SMILES | Pf growth 48h | Sm TGR block | Pf growth 96h | NS1 inh | Shiga toxin inh | Cycloheximide cs
N#CC1=C(N)C(C#N)(C#N)C(c2cccnc2)C2CN(C(=O)OCc3ccccc3)CC=C12 (centres undefined) | ? | ? | 9.3µM* | 16% | -4 | -2
O=C(NN1C(=O)C2C3C=CC(O3)C2C1=O)c1cccc(Br)c1 (centres undefined) | -1% | 22µM* | 17% | 2% | -9 | -2
COC(=O)C1CCN(S(=O)(=O)CCNC(=O)c2ccc3c(c2)OCO3)CC1 | 32% | 1% | 28% | · | · | ·
COc1ccc(CNC(=O)CCn2c(=O)c3cccn3c3ccc(F)cc32)cc1OC | · | 8% | · | · | · | ·
O=C(NCCc1nnc2ccccn12)c1cccs1 | 70% | -3% | 62% | -5% | 51* | 36*
O=C(O)c1cc(N(Cc2ccccc2O)Cc2ccccc2O)ccc1O | · | · | · | · | -2 | 12
Cc1csc(SCC(=O)NC(C)c2ccc(F)cc2)n1 (centres undefined) | 14% | 1% | 28% | · | -2 | -4
COc1ccc(-c2cc(-c3ccccc3)c(C#N)c(SCC(=O)Nc3ncc(C)s3)n2)cc1 | 13µM* | 12% | -13% | -3% | -3 | -3
CCc1nnc(NC(=O)CCS(=O)(=O)c2ccccc2)s1 | 7% | 22µM* | 2% | -1% | -6 | 2
COc1ccc(N2CCN(C(c3ccc(F)cc3)c3sc4nc(-c5ccco5)nn4c3O)CC2)cc1 (centres undefined) | · | 9% | · | · | · | ·
N#CCc1ccc(C(=O)c2ccccc2F)s1 | -23% | 1% | ? | 25% | 64 | 17*
CCOc1ccc(NS(=O)(=O)c2ccc(C(=O)NCCN3CCOCC3)cc2)cc1 | 58% | 1% | -12% | · | · | ·
C=CCn1c(C)cc(C2=NNC(=NC(C)(C)C)SC2)c1C | -61% | -4% | 0% | 25% | 7 | 1
C/C(CC(=O)Nc1ccc(N(C)C)cc1)=N\NC(=O)c1ccc(Cl)cc1 | 9%[0.00184 µM] | -27% | 20% | -5% | 32 | 27*
COc1ccc(CNC(=O)CN2C(=O)NC3(CCCCCC3)C2=O)cc1OC | 0% | -9% | 0% | · | -16 | 1
Cc1ccc(-c2ccccc2NC(=O)C2C3C=CC(C3)C2C(=O)O)o1 (centres undefined) | ? | 35µM* | -20% | -9% | 16 | 13
CCN(CC)S(=O)(=O)c1ccc2c(c1)c(=O)c(C(=O)N1CCN(c3ccccn3)CC1)cn2C | -7% | -1% | 0.52µM* | -6% | -7 | 0
COc1ccc(C(=O)Nc2nc3ccccc3s2)cc1OC | ? | ? | 122% | -7% | 16 | 1
Cc1ccccc1C(=O)NC(=S)NCC(=O)c1ccccc1 | ? | 0% | 4% | 5% | -15 | -3
Nc1c(C(=O)NCc2ccco2)c2nc3ccccc3nc2n1CCN1CCOCC1 | · | 25µM* | -39% | 8% | -13 | -1
Cc1cc(C)c2nc(N(Cc3cccnc3)C(=O)Cc3ccccc3)sc2c1 | · | 11% | · | · | · | ·
Cc1ccccc1C(=O)N=c1c(C#N)cc2c(=O)n3cccc(C)c3nc2n1Cc1ccco1 | · | ? | -15% | ? | -11 | -2
O=C(CSc1n[nH]c(=O)n1Cc1ccco1)c1ccc(F)cc1 | -19% | -5% | 3% | 0% | 14 | 1
O=C(CSCc1ccc([N+](=O)[O-])cc1)Nc1ccc(S(=O)(=O)N2CCCCCC2)cc1 | ? | 4% | 10µM* | 12% | 9 | -5
COC(=O)C1=C(c2ccc(OC(F)(F)F)cc2)C[C@@H]2CC[C@H]1N2C(=O)NCc1ccc(F)cc1 | ? | 5% | ? | · | · | ·
SMILES | Pf growth 48h | Sm TGR block | Pf growth 96h | NS1 inh | Shiga toxin inh | Cycloheximide cs
Cc1ccc(CNC(=O)/C=C/c2ccc(S(=O)(=O)N3CCOCC3)cc2)cc1 | -12% | 5% | ? | 6% | -2 | -2
CN(CC(=O)Nc1ccc(F)cc1)C(=O)c1ccccc1Sc1ccccc1C#N | -8% | 4% | 54% | · | · | ·
COc1ccc(CNS(=O)(=O)c2cc(-c3cc(C)no3)ccc2OC)cc1OC | 10% | 4% | ? | -5% | -3 | 4
C=CCSc1nnc(N2C(=O)C(O)=C(C(=O)c3ccco3)C2c2ccccc2F)s1 (centres undefined) | 31% | 11µM* | 16% | -3% | 2 | 2
O=C(O)c1ccc(N/N=C/c2cccc(C(F)(F)F)c2)cc1 | 252% | -7% | -22% | -81% | 84* | 55*
C/C(=N\NC(=O)CSCc1ccccc1Cl)c1cc(O)ccc1O | ? | -12% | -25% | -1% | 40* | 23*
CN(c1ccccc1)S(=O)(=O)c1ccc(NC(=O)c2nc(S(C)(=O)=O)ncc2Cl)cc1 | 17% | 1.3µM* | 0% | -16% | -23 | -18
O=C(CCl)N1c2ccccc2CCc2ccccc21 | 10µM* | 11µM* | ? | -24% | -9 | -2
CCOC(=O)c1c(NC(=O)c2nc(S(C)(=O)=O)ncc2Cl)sc(C(C)=O)c1C | · | 2.2µM* | · | · | · | ·
O=C(Nc1ccc2c(c1)OCCO2)c1ccc2nccnc2c1 | 127% | ? | · | -71% | 35 | 33*
N#Cc1nc(-c2ccc(OCc3ccc(Cl)cc3)cc2)oc1NCCCn1ccnc1 | 2.3µM* | 9% | ? | ? | 52 | 7
C=CCn1cccc(C(=O)Nc2ccc(SC)cc2)c1=O | 26% | 3% | 43% | -12% | 93* | 53*
Fc1ccc2cnc(-c3ccccc3)c(-c3cccc(C(F)(F)F)c3)c2c1 | ? | 6% | ? | · | · | ·
COc1ccc(CN2CCNC(=O)C2CC(=O)NCc2ccc(C)s2)c(OC)c1 (centres undefined) | 19% | 32µM* | ? | 0% | -9 | -1
CCOC(=O)c1ccc(NC(=O)c2nc(S(=O)(=O)Cc3ccccc3)ncc2Cl)cc1 | 36% | 8.9µM* | 1% | -2% | 8 | 14
CCN(CC)c1ccc(/C=C/c2cc(-c3ccccc3)c3ccccc3n2)cc1 | ? | -1% | 12µM* | 14% | 24 | 16*

Compound activity (PubChem)
